The whole screen tested about 360,000 compounds, of which about 9,100 (2.5%) were called active. Not shown: some 4% with an inconclusive outcome. Rule as the data show it: active = max response below about -50%; inconclusive = no clear call, values can overlap the other calls; inactive = above that. The list comes from a sample in which actives are over-represented; it also holds similar structures and randomly drawn compounds.
target: D(3) dopamine receptor (Homo sapiens) (UniProt P35462); assay: qHTS of D3 Dopamine Receptor Antagonist: qHTS; settings: D3R cells, DiscoveRx beta-arrestin luminescence, antagonist mode; stronger effect = lower value
Sequence (P35462 whole entry, looked up): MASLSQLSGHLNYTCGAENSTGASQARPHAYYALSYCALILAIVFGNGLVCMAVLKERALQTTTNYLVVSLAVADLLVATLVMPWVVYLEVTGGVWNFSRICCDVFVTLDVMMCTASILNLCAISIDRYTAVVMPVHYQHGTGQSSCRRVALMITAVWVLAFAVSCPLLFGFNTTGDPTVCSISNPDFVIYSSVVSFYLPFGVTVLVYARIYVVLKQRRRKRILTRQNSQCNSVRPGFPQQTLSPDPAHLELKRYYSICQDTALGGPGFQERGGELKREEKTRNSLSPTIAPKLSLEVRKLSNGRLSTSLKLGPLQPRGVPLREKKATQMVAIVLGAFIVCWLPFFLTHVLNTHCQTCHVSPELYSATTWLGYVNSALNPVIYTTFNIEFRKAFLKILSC
Outline: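 Cells plated overnight at 1500 cells/well, then exposed to library compounds with dopamine controls for 90 minutes at 37 degrees C. DiscoveRx reagent added for 30–60 minutes at room temperature; luminescence read, quantitative HTS format.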
% is scaled to controls: 0 for no effect and ±100 for the full control effect.

SMILES | max response, negative = inhibition
CN(C)CCN1CCN(c2cc(-c3cccc(Cl)c3)nc3ccnn23)CC1 | -22% (inactive)
CN1CCN(S(=O)(=O)c2ccc(N3CCN(c4ccccc4O)CC3)c([N+](=O)[O-])c2)CC1 | -19.5% (inactive)
O=c1c2ccccc2ncn1CCCCOc1ccccc1F | -15.9% (inactive)
Cc1ccc(S(=O)(=O)N2[C@@H](Cc3ccccc3)CO[C@H]2CC(=O)OCc2ccccc2)cc1 | -24.9% (inactive)
CCCCN1C(=O)C(CC(=O)NCc2cccs2)CC(C(=O)N2CCCCCC2)=C1C (stereo unspecified) | 0% (inactive)
C[C@H]1Cn2cnc(C(=O)N[C@H](C)c3ccccc3)c2C(=O)N1 | -3.02% (inactive)
CCCNC(=O)C1(C)CCN(Cc2csc(-c3ccc(Cl)cc3)n2)C1 (stereo unspecified) | -103% (active)
CCOc1cc(C)c(S(=O)(=O)NCc2ccccn2)cc1C | 4.2% (inactive)
Cn1c(C(=O)NCCN2CCc3ccccc3C2)cc2c(=O)[nH]c3ccccc3c21 | -59.2% (active)
Cc1ccc(-c2c(N)nc3ncccn23)cc1 | 1.01% (inactive)
CCN1CCN(c2ccc([N+](=O)[O-])cc2C(=O)c2ccc(Cl)cc2)CC1 | -55.6% (active)
CCc1cccc(C)c1NC(=O)COC(=O)CNC(=O)c1cccs1 | 5.78% (inactive)
CCCCn1nnnc1C1(C)CCC(=O)N1Cc1ccc(OC)c(OC)c1 (stereo unspecified) | 27.1% (inactive)
CCCC(=O)N1CCC1(C)C(=O)NCc1ccc(C(C)C)cc1 (stereo unspecified) | -6.82% (inactive)
O=C(C(=O)N1CCN(c2ccccc2)CC1)c1ccc2c(c1)OCO2 | -3.44% (inactive)
COc1ccccc1N1CCN(c2ccc([N+](=O)[O-])nc2)CC1 | 5.81% (inactive)
CCOC(=O)C(C)n1cnc2c(nnn2-c2ccc(F)cc2)c1=O (stereo unspecified) | -1.26% (inactive)
COc1ccc(CN2CCC(C)(Oc3cccc(F)c3)C2)c2ccccc12 (stereo unspecified) | -6.36% (inactive)
c1ccc(CNCc2ccc(CNCc3ccccc3)cc2)cc1 | -21.6% (inactive)
CCOc1ccc(CC(=O)NC2CCN(Cc3ccccc3)CC2)cc1 | -12.8% (inactive)
CCOC(=O)C1CCCN(C(=O)c2cccc3ccccc23)CC1 (stereo unspecified) | 15.1% (inactive)
COc1ccc(CC2(CO)CCN(Cc3cnn(C)c3)CC2)cc1 | 4.38% (inactive)
Cc1ccc(NC(=O)Cn2sc3ccccc3c2=O)cc1 | -0.282% (inactive)

SMILES | max response, negative = inhibition
COc1cccc(C(O)Cc2nc3ccccc3n2C)c1OC (stereo unspecified) | 9.46% (inactive)
COc1ccc(-n2nnc3c(=O)n(CC(=O)OCc4ccccc4)cnc32)cc1 | 7.78% (inactive)
CC(=O)c1ccc(OCC(O)CN2CCN(S(=O)(=O)c3cccc(Br)c3)CC2)cc1 (stereo unspecified) | 22% (inactive)
c1ccc(-c2nccc(-c3ccc(-n4cnc5ccccc54)cc3)n2)nc1 | -53.4% (active)
CCOC(=O)C1CCN(C(=O)/C=C/c2cc(OC)c(OC)c(OC)c2)CC1 | 0.0271% (inactive)
Cn1c(=O)n(C)c2cc(S(=O)(=O)N3CCCc4ccccc43)ccc21 | 5.19% (inactive)
Cc1ccc(-c2nc(CS(=O)(=O)CC(=O)NCc3ccc4c(c3)OCO4)c(C)o2)cc1 | -2.53% (inactive)
CC(C)C[C@H]1CNC(=O)C(=O)N1C[C@H]1CCCN1C[C@H](Cc1ccc(O)cc1)N1C[C@H](CC(C)C)N(CC2CCCCCC2)C(=O)C1=O | 30.9% (inactive)
COC(=O)c1ccc2nc(-c3cccc(Br)c3)c(Cc3ccc(OC)cc3C)n2c1 | -25.6% (inactive)
Cc1cccc(CN2CCN(C3CN(Cc4cn(Cc5cc(C)cc(C)c5)nn4)S(=O)(=O)C3)CC2)c1 (stereo unspecified) | 0.506% (inactive)
O=C(c1cc(C2CCCCN2S(=O)(=O)c2ccccc2)on1)N1CCOCC1 (stereo unspecified) | 44.2% (inactive)
CCOC(=O)C1C(C)C(C(C)(C)C)N(S(=O)(=O)c2ccc(C)cc2)C1c1ccccc1 (stereo unspecified) | 15.8% (inactive)
COc1ccc(COC[C@H](CC(C)C)N2CCN(C(=O)c3cccc(C(F)(F)F)c3)CCC2=O)cc1 | 0% (inactive)
Cc1c(Cl)cccc1NC(=O)NCc1ccc(C)n1C | 13.8% (inactive)
Cc1cc(C)c2c(=O)[nH]c(SCC(=O)Nc3ccc(Br)cc3)nc2n1 | -52.3% (active)
Cc1cccc(CN2CCN(C3CN(Cc4cn(Cc5ccccc5F)nn4)S(=O)(=O)C3)CC2)c1 (stereo unspecified) | 6.92% (inactive)
COc1ccc(NC(=O)C2(C)Cc3c(-c4ccc(C(N)=O)cc4)ccnc3O2)cc1 (stereo unspecified) | -3.64% (inactive)
O=C(Nc1ccccc1Cl)/C(Cl)=C(\Cl)S(=O)c1ccccc1 (stereo unspecified) | -94.9% (active)
OC[C@@H]1CN(C2CCCC2)C[C@H](n2cnc3c(NC4CCC4)ncnc32)O1 | -7.86% (inactive)
Cc1ccc(S(=O)(=O)N2CCN(C)CC2)cc1 | 7.28% (inactive)
CC(C)C[C@@H](COCc1ccc(Cl)cc1)N1CCN(C(=O)c2ccc(Cl)cc2Cl)CCC1=O | 11.5% (inactive)
NC(=NC(=O)c1ccccc1)N1CCOCC1 | -52.7% (active)
CCc1ccc([C@@H]2CC(=O)[C@@H]3CN(S(=O)(=O)c4ccc(C)cc4)[C@H](c4ccc(Cl)cc4)C[C@@H]3N2S(=O)(=O)c2ccc(C)cc2)cc1 | 0% (inactive)

SMILES | max response, negative = inhibition
C#CCOCCOCCOCCNc1nc(N2CCN(C(=O)[C@H](C(C)C)n3cc(CCO)nn3)CC2)nc(N2CCN(C(=O)[C@H](C(C)C)n3cc(CCO)nn3)CC2)n1 | 8.41% (inactive)
Cc1ccc(S(=O)(=O)N/N=C\c2cc3c(cc2[N+](=O)[O-])OCO3)cc1 | -4.05% (inactive)
CCOC(=O)[C@]12CCCC=C1N(Cc1ccc3c(c1)OCO3)C(=O)[C@H](CC(=O)NCc1cccs1)C2 | -6.39% (inactive)
CC1(C(=O)Nc2ccc3c(c2)OCCO3)CN(S(C)(=O)=O)CC(=O)N1Cc1cccc(F)c1 (stereo unspecified) | 3.16% (inactive)
Cc1cccc(OCC(=O)Nc2ccc(NC(=O)c3ccco3)c(C)c2)c1 | -6.83% (inactive)
CC(C)C[C@@H]1Cc2[nH][nH]c(=O)c2[C@H](CCc2ccccc2)O1 | -13% (inactive)
COc1cc(NS(=O)(=O)c2ccc3ccccc3c2)c2ncccc2c1 | -25.7% (inactive)
COc1ccc(NC(=O)CCCOc2ccc(C(C)=O)cc2)cc1S(=O)(=O)N1CCCCC1 | -5.42% (inactive)
CCCN(CCC)CCNC(=O)c1cc2c(C)nc3ccccc3c2o1 | -52.4% (active)
COc1ccc(S(=O)(=O)N(C)C)cc1NC(=O)COC(=O)c1n[nH]c2ccccc12 | 16% (inactive)
Nc1nc2ncccn2c1-c1ccccc1 | -1.52% (inactive)
CC(C)(C)C(=O)c1c(N)[nH]c(C(=O)c2ccccc2)c1-c1ccc(F)cc1 | 4.8% (inactive)
Cc1cc([N+](=O)[O-])c(NC2CCCCC2)c([N+](=O)[O-])c1 | -7.91% (inactive)
Cc1cc(C)n(-c2c(F)c(F)c(COC(=O)c3ccccc3)c(F)c2F)n1 | -2% (inactive)
O=C(C1CC(=O)N(C2CCCC2)C1)N1CCN(c2cccc(C(F)(F)F)c2)CC1 (stereo unspecified) | -17.8% (inactive)
CC1=C(C(=O)N2CCOCC2)CC(CC(=O)NCc2cccs2)C(=O)N1CCCN1CCCC1=O (stereo unspecified) | 0% (inactive)
Cc1noc(C)c1C(=O)N1CCC1(C)C(=O)NS(=O)(=O)c1ccc(C#N)cc1 (stereo unspecified) | 13.1% (inactive)
CC(C)Oc1ccc(CN2CCC2(C)C(=O)NCc2ccc(C(F)(F)F)cc2)cc1 (stereo unspecified) | 30.5% (inactive)
CC1(C)CC(=O)C=C(NCCCNC2CCCCC2)C1 | 1.63% (inactive)
CC1(C)CN(CCc2ccccc2)C(=O)[C@H]1CC(=O)Nc1ccc(Br)cc1 | -16% (inactive)
CCN1CCN(CCCCOc2ccccc2F)CC1 | -71.5% (active)
CC1(C(=O)O)CCN1C(=O)/C=C/c1ccccc1 (stereo unspecified) | 0% (inactive)
O=C(CCCC(=O)N1CCN(c2cccc(Cl)c2)CC1)c1ccccc1 | 11.7% (inactive)

SMILES | max response, negative = inhibition
COc1ccc(Br)c(Cn2c(C)c(C(=O)NCc3cccs3)sc2=O)c1 | -59.3% (active)
COc1ccc(-c2csc(C(O)c3cccc(Cl)c3)n2)cn1 (stereo unspecified) | -24% (inactive)
COc1cccc(CNc2nc(NCc3ccccc3OC)nc3ccsc23)c1 | 31.6% (inactive)
CN1CCN(CCCCOc2cccc3ccccc23)CC1 | -59% (active)
O=C(c1cc2ccccc2o1)N1CCN(Cc2ccccc2)CC1 | -77.4% (active)
Cc1ccc(NC(=S)N(Cc2ccco2)C(C)c2cccs2)cc1 (stereo unspecified) | 10.5% (inactive)
Nc1ncnc2c1ncn2[C@@H]1O[C@H](C(=O)NS(=O)(=O)c2c(Cl)nc3sccn23)[C@@H](O)[C@H]1O | 24.3% (inactive)
COc1ccc(-c2cc3nc(NCCOc4ccccc4)ccn3n2)cc1 | 35.5% (inactive)
CC1CCCC(C)N1C(=O)COC(=O)c1ccccc1C(=O)c1ccccc1 (stereo unspecified) | -17.2% (inactive)
COC(=O)c1nc(NC(=O)c2ccccc2)n[nH]1 | 24.5% (inactive)
CSc1ncccc1C(=O)N1CCCC(Nc2ccc(F)c(F)c2)C1 (stereo unspecified) | 1.51% (inactive)
C#Cc1cc(N2CCN(C(=O)c3ccoc3)CC2)n2nc(-c3cccc(Cl)c3)cc2n1 | 44.3% (inactive)
CCn1c(O)c(N=NC2=NC(=O)CS2)c2cc(C)ccc21 | -90.2% (active)
CCOc1ccc(NS(=O)(=O)c2ccc(C(=O)NCC(c3ccccc3OC)N3CCCC3)cc2)cc1 (stereo unspecified) | -13.6% (inactive)
CC1=C(C(=O)N(C)C)CC(CC(=O)NCCc2ccccn2)C(=O)N1CCC1=CCCCC1 (stereo unspecified) | -22.1% (inactive)
O=C1NC[C@@H](CCCCN2CCN(CCc3ccc(O)cc3)C(=O)C2=O)N(CC2CCCCC2)C1=O | 0% (inactive)
Cc1ccccc1-c1ccc2c(c1)O[C@@H](CN(C)Cc1ccc(C(=O)O)cc1)[C@@H](C)CN([C@H](C)CO)S2(=O)=O | 17.1% (inactive)
COc1ccc(CC(=O)N/N=C/c2cc([N+](=O)[O-])cc(Br)c2O)cc1 | -79.9% (active)
Cc1c(NC(=O)c2coc(=O)c(Br)c2)c(=O)n(-c2ccccc2)n1C | -83.3% (active)
COc1ccc(CC(N)c2csc(NC(=O)Nc3ccc(C(C)C)cc3)n2)cc1 (stereo unspecified) | -12.1% (inactive)
COc1ccc(-n2c(-c3ccc(Cl)cc3)n[nH]c2=S)c(OC)c1 | 15.8% (inactive)
O=C(NCc1ccc(F)cc1)c1cc(C2CCCCN2C(=O)c2ccccn2)on1 (stereo unspecified) | -10.1% (inactive)

Source: PubChem BioAssay AID652054 (National Center for Advancing Translational Sciences (NCATS), 2013)
